Source: PubChem BioAssay (several laboratories)
Sa ugtP lethal – growth inhibition of ugtP-null S. aureus, primary screen, RN4220 ugtP deletion, OD600; 16 h; growth inhibition, % (no concentration beside the values); actives 0.54% (n = 330,000); AID 1259309, 2017; in the data active means growth inhibition above about 68%
Yp Topo-I inh – Yersinia pestis topoisomerase I inhibitors, primary screen, biochemical, cleavage product accumulation, plate reader, single point. actives 0.064% (n = 360,000). DNA topoisomerase I (Yersinia pestis CO92). Y. pestis Topo-I cleavage product accumulation. AID 504884, 2011. activity, % at 10 µM; in the data active means activity above about 50%, passing the limit was not always enough; inconclusive means no clear call, values can overlap the other calls
BJeLR lethal – MLPCN primary cell-based screen for lethality selective to Ras in HRASV12 cells | BJeLR (HRASV12) viability, CellTiter-Glo ATP luminescence, 48 h | inhibition, % (concentration not given with the values) | actives 0.17% (n = 300,000); in the data active means inhibition above about 50%; inconclusive means no clear call, values can overlap the other calls
PrP UTR inh – inhibition of PrP 5' UTR reporter expression; cell-based PrP 5' UTR mRNA reporter, plate reader; actives 0.35% (n = 340,000); inhibition, % (no concentration beside the values); AID 488862, 2010; in the data active means inhibition above about 52%
PfHsp40 yeast – rescue of yeast from PfHsp40 toxicity, primary screen, S. cerevisiae, ATP luminescence; S. cerevisiae expressing PfHsp40, growth rescue; growth rescue, % at 12.5 µM; actives 0.68% (n = 340,000); in the data active means growth rescue above about 28%, passing the limit was not always enough; inconclusive means no clear call, values can overlap the other calls;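 further: yeast W303a lacking pdr1 and pdr3 grown in galactose medium; growth measured after three days at 30 °C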
Sa RN4220 lethal – growth inhibition of S. aureus RN4220, primary screen, OD600. inhibition, % (no concentration beside the values). AID 1259311, 2017. 16 h. actives 0.33% (n = 330,000); in the data active means inhibition above about 85%
PrP 5UTR single – prion 5' UTR mRNA inhibition, cherry-pick retest. actives 48% (n = 1,100). inhibition, % at 2.5 µM. cell-based prion protein 5' UTR reporter, plate reader. AID 504592, 2011. shares compounds with PrP UTR inh; in the data active means inhibition above about 54%; inconclusive means no clear call, values can overlap the other calls
Hits are given with their value; 0 = inactive; ? = inconclusive; - = no result given; ! = not active in a repeat. Compounds with a hit are over-represented: about 1.4% of the library has one in this group of screens.

SMILES | Sa ugtP lethal | Yp Topo-I inh | BJeLR lethal | PrP UTR inh | PfHsp40 yeast | Sa RN4220 lethal | PrP 5UTR single
CC(C)N(Cc1cc2ccccc2[nH]c1=O)C(=O)c1cccc([N+](=O)[O-])c1 | 0 | 0 | 0 | 68.2 | 0 | 0 | 0
O=C(Oc1ccc(N(C(=O)c2ccncc2)S(=O)(=O)c2cccs2)cc1)c1ccncc1 | 0 | 0 | 0 | 0 | 0 | 0 | -
CC1CN(C(C)CO)C(=O)c2cc(NC(=O)Nc3ccc4c(c3)OCO4)ccc2OC1CN(C)S(C)(=O)=O (stereo not drawn) | 0 | - | - | - | - | 0 | -
O=C1C=C(c2cccc(O)c2)CC(c2ccc(F)cc2)C1 (stereo not drawn) | 0 | - | - | - | - | 0 | -
CCOc1ccc(S(=O)(=O)N2CCOCC2)cc1NC(=O)C1=COCCO1 | 0 | 0 | 0 | 0 | 0 | 0 | -
NC(=O)c1cc([N+](=O)[O-])ccc1NCc1ccc(N)cc1 | - | 0 | - | 74.1 | 0 | - | 74.6
C=C1CCN(C(C)C(=O)NCc2cc(OC)c(OC)c(OC)c2)S(=O)(=O)c2ccccc21 (stereo not drawn) | 0 | - | - | - | - | 0 | -
O=C1C2C(c3ccc(F)cc3)N3C(=O)N(c4cccc(Br)c4)C(=O)[C@@]3(Cc3ccccc3)C2C(=O)N1C1CCCCC1 (stereo partly drawn) | 0 | - | - | - | - | 0 | -
CCCNC(=O)N1C2CCC1C(C(=O)OC)=C(c1ccc(F)cc1F)C2 (stereo not drawn) | 0 | - | - | - | - | 0 | -
CN(C)c1ccc(/C=C2\SC(N3CCCCC3)=NC2=O)cc1 | 0 | 0 | 0 | 56.9 | 0 | 0 | 0
CCCN(CCC)CC(O)CN(c1ccccc1)S(=O)(=O)c1ccc(C)cc1 (stereo not drawn) | 0 | 0 | 0 | 0 | 0 | 0 | -
CC(=NNc1ccc2ccccc2n1)c1ccccc1O | - | 0 | - | 66.7 | 0 | - | 0
O=C(O)Cc1sc(Nc2ccccc2)nc1-c1ccc(Cl)cc1 | 0 | 0 | 0 | 56.9 | 0 | 0 | 0
COc1ccc(C2CC(=O)C=C(c3cc(Br)ccc3OC)C2)cc1 (stereo not drawn) | 0 | - | - | - | - | 0 | -
COC(=O)CCC(=O)NC(=S)Nc1sc(C)c(C)c1C(N)=O | - | 0 | 0 | 67.4 | 0 | - | 85.5
O=C(N/N=C/c1cc2c(cc1Br)OCO2)c1cccnc1 | - | 0 | 0 | 62.2 | 0 | - | 0
O=C(O)C1(Br)CC12c1ccccc1-c1ccccc12 (stereo not drawn) | - | 0 | - | 53.8 | 0 | - | 0
CC(C)C(C(=O)NCc1ccco1)N(CC1CCCO1)C(=O)CNS(=O)(=O)c1ccccc1 (stereo not drawn) | 0 | 0 | 0 | 68.3 | 0 | 0 | 0
O=S(=O)(Nc1cccnc1)c1cccc(C(F)(F)F)c1 | 0 | 0 | 0 | 0 | 0 | 0 | -
O=C(CC(Nc1ccc(Cl)cc1Cl)C(=O)O)c1ccccc1 (stereo not drawn) | 0 | 0 | 0 | 62.9 | 0 | 0 | 0
Cc1ccc(NC(=O)c2cc3ccccc3oc2=O)cc1S(=O)(=O)N(C)C | 0 | 0 | 0 | 90.4 | 0 | 0 | 89.6
Cc1ccc2ccc(C(Nc3ccccn3)c3ccccc3)c(O)c2n1 (stereo not drawn) | 0 | 0 | 0 | 0 | 0 | 0 | -
CCN1C(=O)C2C(c3ccc(-c4cccc(Cl)c4)c(OC)c3)N[C@@](C)(C(=O)OC)C2C1=O (stereo partly drawn) | 0 | - | - | - | - | 0 | -
CCOC(=O)C1C2COc3ccc(Br)cc3C2N2C(=O)CN(Cc3ccccc3)C(=O)[C@@]12C (stereo partly drawn) | 0 | - | - | - | - | 0 | -
CCN1C(=O)N[C@@H](CCc2ccccc2)[C@H](C(C)=O)[C@H]1C | - | 0 | 0 | 66.0 | 0 | - | 0
SMILES | Sa ugtP lethal | Yp Topo-I inh | BJeLR lethal | PrP UTR inh | PfHsp40 yeast | Sa RN4220 lethal | PrP 5UTR single
Cc1ccc(S(=O)(=O)NC2CCSC2=O)cc1C (stereo not drawn) | 0 | 0 | - | 74.8 | 0 | 0 | 0
COc1ccc(CCc2cc(OC)c(OC)c(OC)c2)cc1 | - | 0 | - | 57.3 | 0 | - | 88.1
O=C1CC(c2ccccc2)(c2ccccc2)c2ccccc21 | 0 | 0 | - | 0 | 0 | 0 | -
CN(C(=O)c1cc2ccccc2oc1=O)C1(C)CCS(=O)(=O)C1 (stereo not drawn) | 0 | 0 | 0 | 81.3 | 0 | 0 | 0
CCC(=O)NC(=S)Nc1ccc(N2CCOCC2)cc1 | 0 | 0 | 0 | 0 | 0 | 0 | -
COC(=O)C1=C(c2ccc(S(C)(=O)=O)cc2)CC2CCC1N2C(=O)NCc1ccc(C(F)(F)F)cc1 (stereo not drawn) | 0 | - | - | - | - | 0 | -
Cc1nn(Cc2ccccc2Cl)c(Cl)c1C(=O)O | 0 | 0 | 0 | 0 | 0 | 0 | -
CCOc1cc(/C=C/C(=O)c2ccc3c(c2)OCCO3)ccc1OCC(=O)N(C)C | 0 | 0 | 0 | 60.4 | 0 | 0 | 0
CCOC(=O)C1C2COc3ccc(Br)cc3C2N2C(=O)N(c3ccc(Br)cc3)C(=O)[C@]12C (stereo partly drawn) | 0 | - | - | - | - | 0 | -
Cn1c(-c2ccccc2)cc2onc(-c3ccccc3)c2c1=O | 0 | 0 | - | 63.5 | 0 | 0 | 0
O=S(=O)(Cc1cc(-c2ccccc2)no1)c1ccccc1 | 0 | 0 | 0 | 50.9 | 0 | 0 | 0
COc1ccccc1C(=O)Nc1nc2ccccc2[nH]1 | - | 0 | 108.9 | 92.0 | 0 | - | 92.5
C(=NNc1nc2ccccc2[nH]1)c1ccccn1 | 0 | - | - | - | - | 0 | -
Cc1cnc(C(=O)OC(C)C(=O)Nc2ccc(Oc3ccccc3)cc2)cn1 (stereo not drawn) | 0 | 0 | - | 90.1 | 0 | 0 | 0
COC(=O)C1=C(c2cccc(OC)c2OC)CC2CCC1N2C(=O)NC1CC1 (stereo not drawn) | 0 | - | - | - | - | 0 | -
O=C(O)CCn1cc(C=C2C(=O)NC(=S)NC2=O)c(-c2ccccc2)n1 | 0 | 0 | 0 | 74.4 | 0 | 0 | 0
CNCC1Oc2c(NC(=O)C3CC3)cccc2C(=O)N(C(C)CO)CC1C (stereo not drawn) | 0 | - | - | - | - | 0 | -
CC(C)(C)NC(=O)COC(=O)C1c2ccccc2Oc2ccccc21 | 0 | 0 | 0 | 0 | 0 | 0 | -
COC1=CC2C3=C(C(NC(C)=O)CCc4cc(OC)c(OC)c(OC)c43)C2C1=O (stereo not drawn) | 0 | - | - | - | - | 0 | -
Cn1cc(/C=N/n2cnc3scc(-c4ccc(Cl)cc4)c3c2=O)c2ccccc21 | - | 0 | 0 | 57.1 | 0 | - | 91.3
O=C(O)c1cccc(-c2noc(-c3cccc(Cl)c3)n2)c1 | 0 | 0 | - | 81.5 | 0 | 0 | 84.4
CC(=O)N(CC(C)C(=O)O)c1c(I)cc(I)c(N)c1I (stereo not drawn) | 0 | 0 | - | 0 | 0 | 0 | -
Cc1cn(CC(=O)NCCCc2ccccc2)c(=O)[nH]c1=O | - | 0 | - | 0 | 0 | - | -
C[C@H]1CCC/C=C/[C@@H]2C[C@H](O)C[C@H]2[C@H](O)/C=C/C(=O)O1 | - | 0 | - | 79 | 47! | - | 87
CSC1SCC2C(=O)N(C)C(C(C)C)C(=O)OCC(NC(=O)c3cnc4ccccc4n3)C(=O)NC(C)C(=O)N(C)C1C(=O)N(C)C(C(C)C)C(=O)OCC(NC(=O)c1cnc3ccccc3n1)C(=O)NC(C)C(=O)N2C (stereo not drawn) | - | 0 | - | 92.0 | 0 | - | 92.7
COc1cc(C2c3cc4c(cc3C(OC3OC5COC(c6cccs6)OC5C(O)C3O)C3COC(=O)C23)OCO4)cc(OC)c1O (stereo not drawn) | - | 0 | 73.4 | 71.4 | 0 | - | 61.0
c1nc(CCO[C@H]2CCCCO2)cc2cc3c(cc12)OCO3 | - | 0 | - | 63.0 | 0 | - | 0
CCOC(=O)c1c(NC(=O)CSc2nnc(-c3ccco3)o2)sc(C)c1C | 0 | 0 | 0 | 0 | 0 | 0 | -
